# High-throughput results (PubChem BioAssay)
# hgDAF12 agonist: H. glycines DAF-12 receptor agonists, primary screen, cell-based, luminescence, HEK293, GAL4 fusion, UAS-luciferase | Nuclear hormone receptor DAF-12 (Heterodera glycines), GAL4 fusion | HEK293 GAL4-hgDAF12 UAS-luciferase reporter, agonist luminescence; normalized to butyrate control | activation, % at 6.8 µM | 370,000 tested, 1.8% active;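 active means activation above a cutoff set at the mean of all screened compounds plus 3 SD, cut at about 10% in these data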;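 further: 0% = DMSO wells and 100% = sodium butyrate wells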
# ssDAF12 agonist: S. stercoralis DAF-12 nuclear receptor activators, primary screen, cell-based, luminescence, HEK293, GRIP1 co-expression, lit1-tk-luc | AID 652126, 2013 | 370,000 tested, 1% active | HEK293 ssDAF-12/GRIP1 lit1-tk-luc reporter; % of 3 µM dafachronic acid response | activation, % at 6.8 µM;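 active means activation above the mean over all tested compounds plus 3 SD, cut at about 0.9% in these data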;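 further: 0% = DMSO-only wells and 100% = 3 µM delta7-dafachronic acid wells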
# DAX1 inh-1: DAX1 (NR0B1) inhibitors on StAR promoter, primary screen, cell-based, luminescence, SF-1 (NR5A1), full-length DAX-1; HEK293T StAR-luciferase reporter, SF-1/DAX-1 repression relief; inhibition, % at 6.8 µM; 370,000 tested, 1.1% active; AID 652010, 2013;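 active means inhibition above the mean over all tested compounds plus 3 SD, cut at about 3.6% in these data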;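 further: 0% = DAX-1 cells with DMSO and 100% = cells lacking DAX-1 with DMSO; higher inhibition means more luminescence from relief of DAX-1 repression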
# hcDAF-12 act: H. contortus DAF-12 nuclear receptor activators, primary screen, cell-based, luminescence, HEK293, lit1-tk-luc reporter. HEK293 hcDAF-12 lit1-tk-luc reporter; 0% DMSO, 100% Δ7-dafachronic acid. activation, % at 6.8 µM. 370,000 tested, 1.4% active. AID 652067, 2013;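 active means activation above the mean of all tested compounds plus 3 SD, cut at about 5.5% in these data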;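 further: 100% = response to 3 µM Δ7-dafachronic acid high control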
# DAX1 inh-2: DAX1 (NR0B1) inhibitors, primary screen, cell-based, HEK293, Gal4-DAX1, luciferase luminescence | Nuclear receptor subfamily 0 group B member 1 (Homo sapiens), P51843 | HEK293 Gal4-DAX1 luciferase reporter | inhibition, % at 6.75 µM | 340,000 tested, 0.99% active;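 active means inhibition above the mean over all tested compounds plus 3 SD, cut at about 4.2% in these data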;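 further: 0% = DAX1-transfected cells with DMSO and 100% = empty-vector control cells with DMSO; inhibition shows as a rise in luminescence from relieved DAX1 repression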
# Target sequence (P51843 207-470 limits assumed): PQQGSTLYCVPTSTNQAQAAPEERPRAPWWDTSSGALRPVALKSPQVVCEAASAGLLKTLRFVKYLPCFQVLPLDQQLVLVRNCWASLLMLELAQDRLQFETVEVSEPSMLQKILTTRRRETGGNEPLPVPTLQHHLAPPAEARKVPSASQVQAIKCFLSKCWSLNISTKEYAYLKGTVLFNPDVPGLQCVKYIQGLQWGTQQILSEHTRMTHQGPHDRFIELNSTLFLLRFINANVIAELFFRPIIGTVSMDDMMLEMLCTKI
# Numbers without * were called inactive; · = not tested or not shown. Hits are enriched below; roughly 4.1% of the tested compounds scored in any of these assays.
SMILES,hgDAF12 agonist,ssDAF12 agonist,DAX1 inh-1,hcDAF-12 act,DAX1 inh-2
COc1ccccc1CNC(=O)CCC(=O)n1ncc2cc(C)ccc21,2,-1,1,1,1
Cn1c2[n+](c3ccc(Cl)cc3c1=O)Cc1ccccc1-2,3,0,0,0,5.7*
Cc1cccc(NC(=O)CN2CCN(C(=O)c3ccc(-c4nc5ccccc5s4)o3)CC2)c1C,3,-1,4.0*,0,1
O=C(NC(=S)NCc1cccnc1)c1cccc2ccccc12,2,0,0,4,6.1*
COC(=O)[C@]12C[C@H](CC(=O)NCc3ccccc3)C(=O)N(Cc3ccc(Cl)cc3Cl)C1=C[C@H](COCc1ccccc1)O[C@@H]2C,-1,-1,-1,0,·
Cc1ccc(S(=O)(=O)CCC(=O)NNC(=O)CN(C)S(=O)(=O)c2ccc(C)cc2)cc1,1,0,-1,-1,1
O=C(NC1CCCCC1)c1ccc([N+](=O)[O-])o1,·,·,·,·,-2
CCOC(=O)C1CCN(C(=O)COC(=O)c2nn(C)c(=O)c3ccccc23)CC1,-2,-1,0,-2,1
Cc1cc(C)nc(NS(=O)(=O)c2ccc(Br)s2)c1,-2,-1,-1,0,1
Cc1ccc(OCCC(=O)NNC(=O)c2cc(C)oc2C)cc1,2,-1,0,2,4.4*
CCOC(=O)C1CCN(C(=O)c2cc3c(=O)n4cccc(C)c4nc3s2)CC1,1,0,0,6.5*,-1
CCOC(=O)CC(=O)CSc1nc2cc(C)ccc2cc1C,-1,0,0,6.4*,1
O=C(Nc1cccc(Cl)c1)c1ccccc1NC(=O)C1CCCCC1C(=O)O (stereo not drawn),11*,0,0,2,1
COc1cccc(-n2c(CN3CCN(c4ccc(C)cc4)C(C)C3)nc3ccc([N+](=O)[O-])cc3c2=O)c1 (stereo not drawn),1,0,-1,5.8*,-2
COc1ccc2c(c1)S/C(=C\C(=O)c1ccncc1)N2C,12*,0,1,1,2
O=C(Nc1nc2ccccc2n1CCN1CCOCC1)c1ccc(Cl)cc1,3,1,0,2,0
CCN=C1NN=C(c2cc(C)n(CCc3ccccc3)c2C)CS1,1,0,1,4,0
O=C(C(=O)N1CCC(CNC(=O)C2COc3ccccc3O2)CC1)c1cccs1 (stereo not drawn),2,-1,-1,-2,·
COc1ccc(C(=O)NC2CCN(CC(=O)NCc3ccccc3F)CC2)cc1,2,-1,0,-1,0
COc1ccc(C(=O)C(C)OC(=O)COc2ccccc2)cc1 (stereo not drawn),-3,-1,3.8*,0,0
COc1ccc(N/N=C(\C#N)C(=N)N2CCOCC2)cc1,8,-1,3,0,5.3*
CC(CN1CCCCC1)C(=O)NN (stereo not drawn),-1,-1,0,-1,0
O=C(O)/C=C/c1cccc2c1OCCO2,0,-2,0,-2,7.2*
O=C(NCC(c1ccccc1)c1ccccc1)[C@H](Cc1ccccc1)NC1(C(=O)NC2CCCCC2)CCC1,2,-1,·,1,·
Cc1ccc(Nc2ncc3c(n2)CC(C)(C)CC3=O)cc1,13*,0,4,3,6.0*
O=C1c2ccccc2C(=O)C12OC2c1ccc(Cl)cc1Cl (stereo not drawn),-1,1.5*,0,5,1
Cc1ccc(Cc2c(-c3ccc(F)cc3)nc3ccc(Cl)cn23)cc1,3,1,2,1,3
Cn1c(=O)c(-c2cc(=O)[nH][nH]2)c(O)c2ccccc21,3,0,1,6.2*,·
Cc1cccc(Nc2nc(-c3ccc4c(c3)OCCO4)cs2)c1,13*,0,2,5.8*,3
